Laboratory results taken from the supplement of paper PMC10849652.
About 8,800 targets were measured; listed, in parts, are those with a hit and a random draw of the rest. About 0.5% of all pairs of compound and target were hits. A number with no mark means an inactive call.

Assays:
Assay in all cases: log2 fold change, soluble protein after heating vs DMSO (PISA); higher = thermal stabilisation; K562 lysate, 10 uM; active = over 0.2 and 3.5 SD of the protein, either way, in both replicates (recomputed)
erlotinib = compound: C#Cc1cccc(Nc2ncnc3cc(OCCOC)c(OCCOC)cc23)c1 [erlotinib]
In short: (§1)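 A 30 min treatment with 10 μM compound was applied to crude K562 extract at 1 mg/mL protein in PBS pH 7.4 with 1 mM MgCl2. Heating for 3 min spanned 48°C-58°C, after which aliquots were pooled, adjusted to 0.5% NP-40 at 4°C and spun at 21,000xg for 90 min. TMTpro 16plex LC-MS/MS of the supernatant, with channel sums equalised, gave values recorded as log-two fold change in thermal stability against solvent controls, from duplicates.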

[1] = compound: C/C(=N\NC(=O)C1=CC(=CC=C1)S(=O)(=O)N2CCOCC2)/C3=C(C=CC(=C3)Cl)O
In short: as §1

[2] = compound: C1=CC(=CC=C1C2=NC3=C(N2)C=C(C=C3)C(=O)N)OC4=CC=C(C=C4)Cl
In short: as §1

[3] = compound: C1=CC2=C(C=CC(=C2)/C=C\3/C(=O)NC(=NCC4=CC=CS4)S3)N=C1
In short: as §1

[4] = compound: C1=CC=C2C(=C1)C3=NNC4=CC=CC(=C43)C2=O
In short: as §1

[5] = compound: C1CCN(C1)C(=O)NC2=CC=CC(=C2)NC3=NC=C(C(=N3)NCCC4=CN=CN4)Br
In short: as §1

[6] = compound: C1CN(CCC1(CC2=CC=C(C=C2)Cl)N)C3=NC=NC4=C3C=CN4
In short: as §1

[7] = compound: CC(=O)c1cnc2ccc(-c3cc(Cl)c(O)c(Cl)c3)nc2c1N[C@H]1CC[C@H](CN(C)C)CC1
In short: as §1

[8] = compound: CC(C)C1=C2N=C(C=C(N2N=C1)NCC3=CC=CC=C3)NCCCCCCN
In short: as §1

[9] = compound: CC1=CC=C(C=C1)SC2=C3C=C(SC3=CN=C2)C(=O)N
In short: as §1

[10] = compound: C1=CC2=NC=CN=C2C=C1/C=C/3\C(=O)NC(=O)S3
In short: as §1

[11] = compound: C1=CC=C(C=C1)C2=NC(=C(N2)C3=CC=NC=C3)C4=CC(=C(C=C4)Cl)O
In short: as §1

IRAK-1-4 Inhibitor I = compound: C1COCCN1CCN2C3=CC=CC=C3N=C2NC(=O)C4=CC(=CC=C4)[N+](=O)[O-] [IRAK-1-4 Inhibitor I]
In short: as §1

ibrutinib = compound: C=CC(=O)N1CCC[C@@H](n2nc(-c3ccc(Oc4ccccc4)cc3)c3c(N)ncnc32)C1 [ibrutinib]
In short: as §1

ralimetinib = compound: CC(C)(C)Cn1c(N)nc2ccc(-c3[nH]c(C(C)(C)C)nc3-c3ccc(F)cc3)nc21 [ralimetinib]
In short: as §1

[12] = compound: CC(C)(O)CC(=O)NCCn1ccc2ncnc(Nc3ccc(Oc4cccc(C(F)(F)F)c4)c(Cl)c3)c21
In short: as §1

[13] = compound: CC1=C(C2=C(C=C1)C(=O)C3=CC=CC=C3N2CCCN)C
In short: as §1

[14] = compound: CC1=C(C=C(C=C1)NC(=O)C2=CC(=CC=C2)C(C)(C)C#N)NC3=CC4=C(C=C3)N=CN(C4=O)C
In short: as §1

[15] = compound: CC1=C(C=C(C=C1)NC(=O)C2=CC(=CC=C2)N(C)C)NC(=O)C3=CC=C(C=C3)O
In short: as §1

[16] = compound: CC1=C(C(CC(=O)N1)C2=CC=C(C=C2)C(F)(F)F)C(=O)NC3=C(C=C4C(=C3)C=NN4)F
In short: as §1

Sequence of UniProt P10646 (P10646 whole entry, looked up): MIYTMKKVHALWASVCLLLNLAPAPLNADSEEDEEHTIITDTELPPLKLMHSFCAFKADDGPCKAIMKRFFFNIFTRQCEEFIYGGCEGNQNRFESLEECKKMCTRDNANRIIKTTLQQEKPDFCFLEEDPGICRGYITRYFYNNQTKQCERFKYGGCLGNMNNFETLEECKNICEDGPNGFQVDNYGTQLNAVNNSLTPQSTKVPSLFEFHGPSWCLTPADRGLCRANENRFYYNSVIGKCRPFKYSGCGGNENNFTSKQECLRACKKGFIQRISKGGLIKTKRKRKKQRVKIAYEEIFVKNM
Sequence of UniProt P15923 (P15923 whole entry, looked up): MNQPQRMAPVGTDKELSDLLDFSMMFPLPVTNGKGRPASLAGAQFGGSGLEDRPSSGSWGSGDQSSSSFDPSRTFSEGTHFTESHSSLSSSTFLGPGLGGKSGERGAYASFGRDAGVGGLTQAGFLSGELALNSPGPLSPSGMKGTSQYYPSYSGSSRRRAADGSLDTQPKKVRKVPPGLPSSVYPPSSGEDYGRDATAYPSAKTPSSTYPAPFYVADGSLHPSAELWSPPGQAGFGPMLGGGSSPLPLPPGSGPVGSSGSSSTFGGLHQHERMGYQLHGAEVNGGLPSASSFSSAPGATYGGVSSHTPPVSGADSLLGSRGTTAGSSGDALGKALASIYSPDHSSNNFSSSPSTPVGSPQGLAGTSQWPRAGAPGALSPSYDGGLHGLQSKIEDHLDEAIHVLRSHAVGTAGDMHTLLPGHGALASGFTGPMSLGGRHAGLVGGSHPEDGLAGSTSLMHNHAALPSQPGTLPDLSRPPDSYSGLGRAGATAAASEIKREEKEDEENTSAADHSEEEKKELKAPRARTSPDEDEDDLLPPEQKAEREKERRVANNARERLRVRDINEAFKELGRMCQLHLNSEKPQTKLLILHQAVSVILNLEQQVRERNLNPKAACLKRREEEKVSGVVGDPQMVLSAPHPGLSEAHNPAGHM
Sequence of UniProt Q9UKE5 (Q9UKE5 whole entry, looked up): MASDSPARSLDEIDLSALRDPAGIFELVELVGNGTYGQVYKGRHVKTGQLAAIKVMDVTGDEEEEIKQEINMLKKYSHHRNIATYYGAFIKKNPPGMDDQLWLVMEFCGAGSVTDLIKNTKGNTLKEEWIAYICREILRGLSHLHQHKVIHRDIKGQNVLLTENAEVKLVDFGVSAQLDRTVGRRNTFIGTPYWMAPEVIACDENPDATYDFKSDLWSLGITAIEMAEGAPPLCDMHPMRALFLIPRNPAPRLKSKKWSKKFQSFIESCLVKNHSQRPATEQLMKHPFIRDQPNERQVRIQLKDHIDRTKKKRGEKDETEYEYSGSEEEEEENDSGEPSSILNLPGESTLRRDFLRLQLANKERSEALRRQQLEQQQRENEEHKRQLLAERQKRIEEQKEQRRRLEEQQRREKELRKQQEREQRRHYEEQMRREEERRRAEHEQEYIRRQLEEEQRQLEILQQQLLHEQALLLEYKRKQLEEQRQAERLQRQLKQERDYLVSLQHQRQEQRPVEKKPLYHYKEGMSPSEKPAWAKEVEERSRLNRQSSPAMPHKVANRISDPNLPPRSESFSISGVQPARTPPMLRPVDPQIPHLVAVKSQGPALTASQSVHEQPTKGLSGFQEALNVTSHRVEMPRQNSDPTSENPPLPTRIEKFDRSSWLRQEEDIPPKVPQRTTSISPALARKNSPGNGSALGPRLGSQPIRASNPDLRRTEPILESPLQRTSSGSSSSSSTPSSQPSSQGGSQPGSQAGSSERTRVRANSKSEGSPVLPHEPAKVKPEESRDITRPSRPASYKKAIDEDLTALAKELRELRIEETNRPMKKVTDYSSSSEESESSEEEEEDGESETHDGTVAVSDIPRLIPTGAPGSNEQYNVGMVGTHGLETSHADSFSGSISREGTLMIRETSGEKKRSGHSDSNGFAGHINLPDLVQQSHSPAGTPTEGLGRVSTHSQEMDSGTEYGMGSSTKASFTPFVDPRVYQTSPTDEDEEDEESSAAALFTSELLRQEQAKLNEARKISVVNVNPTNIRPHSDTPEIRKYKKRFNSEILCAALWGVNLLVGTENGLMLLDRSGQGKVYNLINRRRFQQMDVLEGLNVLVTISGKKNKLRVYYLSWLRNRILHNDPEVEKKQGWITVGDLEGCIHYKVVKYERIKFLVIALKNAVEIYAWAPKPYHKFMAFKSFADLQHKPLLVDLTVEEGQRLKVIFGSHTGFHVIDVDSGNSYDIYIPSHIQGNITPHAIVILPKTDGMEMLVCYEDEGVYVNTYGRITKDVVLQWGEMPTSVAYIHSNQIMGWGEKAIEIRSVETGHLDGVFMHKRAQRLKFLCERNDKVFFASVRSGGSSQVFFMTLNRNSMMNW
Sequence of UniProt Q6Q0C0 (Q6Q0C0 whole entry, looked up): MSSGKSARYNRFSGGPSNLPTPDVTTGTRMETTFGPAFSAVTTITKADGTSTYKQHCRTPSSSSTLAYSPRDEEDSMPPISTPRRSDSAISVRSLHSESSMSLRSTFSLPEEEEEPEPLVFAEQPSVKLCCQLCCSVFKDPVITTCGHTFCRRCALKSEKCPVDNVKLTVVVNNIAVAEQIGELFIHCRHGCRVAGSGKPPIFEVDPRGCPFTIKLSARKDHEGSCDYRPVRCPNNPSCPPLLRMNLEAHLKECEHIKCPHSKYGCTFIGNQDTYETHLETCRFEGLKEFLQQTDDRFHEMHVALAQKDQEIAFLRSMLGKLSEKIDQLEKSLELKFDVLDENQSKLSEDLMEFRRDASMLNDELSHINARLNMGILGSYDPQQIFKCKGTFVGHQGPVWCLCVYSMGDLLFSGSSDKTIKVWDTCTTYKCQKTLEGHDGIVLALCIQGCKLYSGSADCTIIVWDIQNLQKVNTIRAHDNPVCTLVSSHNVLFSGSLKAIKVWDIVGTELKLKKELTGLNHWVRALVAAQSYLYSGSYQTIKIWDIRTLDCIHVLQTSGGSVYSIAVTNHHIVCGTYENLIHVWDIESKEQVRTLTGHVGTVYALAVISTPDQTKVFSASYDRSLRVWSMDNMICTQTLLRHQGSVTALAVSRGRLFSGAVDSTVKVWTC
Sequence of UniProt Q24JP5 (Q24JP5 whole entry, looked up): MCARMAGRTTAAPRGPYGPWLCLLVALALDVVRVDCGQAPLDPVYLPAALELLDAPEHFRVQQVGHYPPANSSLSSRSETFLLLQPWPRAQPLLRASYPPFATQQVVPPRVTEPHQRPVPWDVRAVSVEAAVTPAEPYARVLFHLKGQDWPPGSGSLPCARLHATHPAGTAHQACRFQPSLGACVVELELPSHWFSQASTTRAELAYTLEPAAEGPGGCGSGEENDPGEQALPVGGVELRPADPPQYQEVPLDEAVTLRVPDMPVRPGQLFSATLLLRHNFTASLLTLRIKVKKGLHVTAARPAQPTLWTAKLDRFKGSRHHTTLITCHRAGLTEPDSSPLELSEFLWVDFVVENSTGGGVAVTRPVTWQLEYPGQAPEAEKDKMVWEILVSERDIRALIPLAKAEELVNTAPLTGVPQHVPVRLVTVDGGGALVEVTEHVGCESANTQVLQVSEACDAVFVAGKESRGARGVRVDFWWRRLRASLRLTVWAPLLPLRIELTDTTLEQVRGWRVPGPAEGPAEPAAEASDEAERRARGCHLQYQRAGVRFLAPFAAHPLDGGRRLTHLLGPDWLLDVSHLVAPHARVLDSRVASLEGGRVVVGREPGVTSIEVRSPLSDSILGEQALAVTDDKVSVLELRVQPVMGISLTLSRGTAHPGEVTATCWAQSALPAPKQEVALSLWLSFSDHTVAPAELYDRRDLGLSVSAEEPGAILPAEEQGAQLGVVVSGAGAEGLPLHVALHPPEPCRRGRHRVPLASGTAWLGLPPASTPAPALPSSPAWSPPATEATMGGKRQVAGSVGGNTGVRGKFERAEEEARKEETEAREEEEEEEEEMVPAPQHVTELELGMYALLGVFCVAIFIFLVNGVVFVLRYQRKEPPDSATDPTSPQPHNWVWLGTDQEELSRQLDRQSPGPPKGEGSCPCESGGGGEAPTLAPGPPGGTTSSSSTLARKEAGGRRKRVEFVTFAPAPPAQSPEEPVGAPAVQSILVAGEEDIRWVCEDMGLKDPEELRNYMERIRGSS
Sequence of UniProt Q9NNW7 (Q9NNW7 whole entry, looked up): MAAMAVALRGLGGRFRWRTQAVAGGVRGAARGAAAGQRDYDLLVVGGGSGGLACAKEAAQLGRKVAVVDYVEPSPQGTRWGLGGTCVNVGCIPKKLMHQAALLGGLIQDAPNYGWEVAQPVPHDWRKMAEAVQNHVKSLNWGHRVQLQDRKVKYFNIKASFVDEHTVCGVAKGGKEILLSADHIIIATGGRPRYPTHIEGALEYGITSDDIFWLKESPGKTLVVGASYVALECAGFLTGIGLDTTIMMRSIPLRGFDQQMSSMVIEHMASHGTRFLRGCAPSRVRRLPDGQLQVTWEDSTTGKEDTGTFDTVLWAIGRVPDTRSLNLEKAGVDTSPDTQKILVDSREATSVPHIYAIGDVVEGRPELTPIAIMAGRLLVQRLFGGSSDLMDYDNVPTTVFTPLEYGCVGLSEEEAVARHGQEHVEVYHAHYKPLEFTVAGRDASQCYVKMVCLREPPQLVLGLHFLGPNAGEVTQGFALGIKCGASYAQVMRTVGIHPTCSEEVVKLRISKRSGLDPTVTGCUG
Sequence of UniProt Q6P9G4 (Q6P9G4 whole entry, looked up): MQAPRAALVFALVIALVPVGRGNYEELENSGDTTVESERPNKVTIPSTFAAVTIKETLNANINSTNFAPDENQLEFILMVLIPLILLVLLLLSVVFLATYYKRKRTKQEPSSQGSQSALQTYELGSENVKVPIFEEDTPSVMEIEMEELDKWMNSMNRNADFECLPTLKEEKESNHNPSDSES
Sequence of UniProt P55851 (P55851 whole entry, looked up): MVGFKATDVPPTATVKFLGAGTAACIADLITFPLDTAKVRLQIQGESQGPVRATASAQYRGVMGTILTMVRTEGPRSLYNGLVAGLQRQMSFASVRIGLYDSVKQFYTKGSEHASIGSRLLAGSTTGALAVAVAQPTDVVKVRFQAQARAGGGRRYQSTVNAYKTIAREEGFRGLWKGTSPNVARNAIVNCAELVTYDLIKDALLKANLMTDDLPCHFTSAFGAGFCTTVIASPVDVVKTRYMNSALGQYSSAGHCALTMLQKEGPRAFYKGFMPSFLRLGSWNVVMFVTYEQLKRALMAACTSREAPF

| Target | log2 fold change (erlotinib) | log2 fold change [1] | log2 fold change [2] | log2 fold change [3] | log2 fold change [4] | log2 fold change [5] | log2 fold change [6] | log2 fold change [7] | log2 fold change [8] | log2 fold change [9] | log2 fold change [10] | log2 fold change [11] | log2 fold change (IRAK-1-4 Inhibitor I) | log2 fold change (ibrutinib) | log2 fold change (ralimetinib) | log2 fold change [12] | log2 fold change [13] | log2 fold change [14] | log2 fold change [15] | log2 fold change [16] |
| --- | --- | --- | --- | --- | --- | --- | --- | --- | --- | --- | --- | --- | --- | --- | --- | --- | --- | --- | --- | --- |
| TRIM3 (UniProt O75382) | 0.129 | 0.2 | -0.909 (active) | 0.098 | 0.012 | 0 | -0.265 | -0.06 | -0.09 | 0.048 | – | – | – | – | – | – | – | – | – | – |
| TNIK isoform 5 (UniProt Q9UKE5) | – | – | – | – | – | – | – | 0.345 | – | -0.136 | 0.008 | 0.134 | -0.038 | 0.07 | 0.016 | -0.026 | -0.091 | 0.276 | -0.004 | – |
| TUBB4A (UniProt P04350) | 0.036 | – | 0.015 | – | – | 0.017 | -0.001 | -0.018 | 0.088 | -0.068 | -0.016 | -0.066 | 0.086 | 0.007 | 0.074 | 0.039 | -0.086 | -0.085 | -0.015 | 0.009 |
| TRPM4 (UniProt Q8TD43) | 0.018 | – | 0.164 | – | – | – | – | – | -0.325 | – | -0.094 | 0.004 | -0.152 | 0.099 | -0.021 | -0.063 | -0.055 | 0.116 | 0.05 | – |
| TCF3 (UniProt X6REB3) | – | -0.006 | – | -0.208 | -0.192 | – | – | – | – | – | – | – | – | – | – | – | – | – | – | – |
| TMEM132A isoform 2 (UniProt Q24JP5) | -0.031 | – | -0.009 | – | – | 0.042 | 0.068 | 0.676 | 0.03 | 0.019 | – | -0.064 | 0.101 | – | 0.065 | -0.194 | – | 0.05 | 0.015 | – |
| TMPO isoform 2 (UniProt P42167) | – | -0.053 | – | 0.044 | -0.121 | 0.163 | 0.038 | – | – | – | 0.143 | – | – | -0.108 | – | – | -0.006 | – | – | – |
| TRAF7 (UniProt Q6Q0C0) | – | 0.006 | – | -0.042 | -0.151 | -0.05 | 0.116 | – | – | – | – | -0.026 | -0.047 | – | 0.046 | -0.091 | -0.022 | 0.07 | -0.031 | 0.023 |
| TNFAIP3 (UniProt P21580) | 0.018 | – | 0.024 | – | – | -0.296 | 0.09 | -0.1 | -0.045 | 0.053 | 0.03 | -0.049 | 0.047 | -0.123 | -0.056 | 0.005 | 0.016 | -0.035 | 0.068 | 0.003 |
| UBAP2L isoform 1 (UniProt Q14157) | – | – | – | – | – | – | – | – | – | – | 0.081 | -0.367 | 0.084 | -0.075 | -0.306 | -0.123 | – | -0.833 (active) | -0.161 | 0.114 |
| UCP2 (UniProt P55851) | – | 0.217 | – | -0.114 | -0.025 | – | – | – | – | – | – | 0.011 | -0.026 | – | 0.091 | -0.081 | – | -0.045 | -0.1 | 0.073 |
| TEC (UniProt P42680) | – | 0.092 | – | -0.051 | -0.048 | -0.024 | -0.038 | -0.096 | – | 0.143 | – | – | – | – | – | – | – | – | – | -0.023 |
| UBAP2L (UniProt F8W726) | – | -0.074 | – | 0.048 | 0.168 | – | – | 0.275 | – | -0.025 | – | – | – | – | – | – | – | -0.547 (active) | – | – |
| TMC1 (UniProt Q8TDI8) | -0.028 | -0.001 | -0.007 | 0.013 | -0.071 | -0.148 | -0.081 | -0.016 | 0.204 | -0.045 | – | -0.072 | 0.099 | – | 0.156 | -0.185 | – | -0.104 | 0.017 | -0.034 |
| TFPT (UniProt P0C1Z6) | -0.078 | – | 0.037 | – | – | – | – | 0.1 | -0.053 | -0.06 | -0.186 | – | – | 0.046 | – | – | -0.145 | – | – | – |
| UBN1 (UniProt Q9NPG3) | – | 0.032 | – | -0.056 | 0.051 | 0 | -0.023 | 0.015 | – | 0.081 | – | – | – | – | – | – | 0.03 | 0.066 | – | – |
| TMEM154 (UniProt Q6P9G4) | – | – | – | – | – | -0.096 | 0.108 | – | – | – | – | 0.01 | 0.019 | – | -0.079 | 0.164 | 0.048 | -0.052 | 0.172 | – |
| TLE3 (UniProt H0YL70) | – | – | – | – | – | – | – | – | – | – | – | – | – | – | – | – | 0.004 | – | – | – |
| TEDC1 (UniProt Q86SX3) | 0.05 | – | 0.057 | – | – | -0.127 | -0.048 | -0.023 | -0.066 | -0.024 | – | 0.05 | -0.06 | – | -0.049 | -0.001 | -0.033 | -0.018 | 0.082 | 0 |
| TCF20 (UniProt Q9UGU0) | -0.04 | – | -0.001 | – | – | – | – | 0.128 | -0.317 | -0.166 | 0.039 | – | – | -0.025 | – | – | -0.212 | -0.004 | – | – |
| TCF3 isoform 2 (UniProt P15923) | 0.131 | – | -0.049 | – | – | – | – | – | 0.046 | – | – | 0.154 | -0.249 | – | -0.118 | -0.103 | – | -0.1 | 0.118 | – |
| TMSB4X (UniProt P62328) | 0.079 | – | 0.084 | – | – | 0.018 | 0.085 | -0.03 | 0.033 | -0.064 | -0.031 | 0.002 | -0.083 | 0.519 | 0 | -0.072 | – | -0.025 | 0.075 | 0.122 |
| TM2D3 (UniProt Q9BRN9) | 0.104 | – | -0.083 | – | – | 0.153 | 0.088 | – | -0.201 | – | -0.068 | 0.205 | 0.148 | 0.02 | -0.14 | -0.157 | – | – | 0.07 | – |
| TFPI isoform 2 (UniProt P10646) | – | 0.01 | – | 0.113 | -0.171 | – | – | – | – | – | – | – | – | – | – | – | – | -0.034 | – | – |
| TXNRD2 isoform 3 (UniProt Q9NNW7) | 0.024 | – | 0.035 | – | – | – | – | – | -0.303 | – | – | 0.14 | -0.006 | – | -0.018 | -0.323 | – | – | 0.079 | – |
| THAP9 (UniProt Q9H5L6) | – | 0.019 | – | -0.015 | -0.042 | -0.092 | 0.098 | -0.061 | – | -0.087 | 0.01 | 0.028 | 0.145 | 0.038 | -0.168 | -0.332 | -0.199 | 0.234 | 0.017 | – |
| UBAP2 (UniProt Q5JV08) | – | – | – | – | – | – | – | – | – | – | – | – | – | – | – | – | – | – | – | -0.097 |
